According to PubChem BioAssay AID488857 (Sanford-Burnham Center for Chemical Genomics, 2010):
Among all 1,400 compounds or so, about 560 (40%) were called active.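 How the source made its calls: active means mean inhibition over duplicate tests at 10 µM above 50%; inactive means the rest.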 So high a share suggests a set chosen from earlier hits. The list shows a part of the results.

experiment: ASC/caspase-1 reporter retest in S. cerevisiae at one dose, specificity check for NALP1 project (AID 488857); details: S. cerevisiae ASC/Caspase-1, beta-galactosidase luminescence, 24 h; at 10 µM; hits give high values

inhibition, active:
O=S(=O)(CC(CN1CCCCC1)N1CCCCC1)c1ccc2ccccc2c1 (centres undefined) 59.8%
COc1cc(NC(=O)c2cccs2)cc(OC)c1 82%
O=C(NC(=O)N1CCN(c2ccc(F)cc2)CC1)c1ccccc1 53%
COc1ccc2cc(C(C)c3nc4ccccc4c(=O)n3N)ccc2c1 (centres undefined) 59.4%
Clc1ccc(OCCOCCN2CCc3ccccc3C2)c(Cl)c1 58.2%
O=S(=O)(/C=C/c1ccccc1)NC1CCCCCCC1 66.8%
Cc1ccc(C(C[N+](=O)[O-])c2c(N)n(C)c(=O)n(C)c2=O)cc1 (centres undefined) 98.2%
O=C(Nc1cccc(O)c1)c1cc(-c2ccco2)on1 79.8%
CCOC(=O)Nc1cccc(Nc2ccccc2)c1 59.8%
COc1cc(N2C(=O)CSC2=S)cc(OC)c1OC 81.3%
O=C(CN1CCCCC1)Nc1nc(-c2ccc(F)c(F)c2)cs1 55.9%
Cc1cc(Br)ccc1OCCn1ccnc1 59.4%
Cc1cc(N/N=C/c2ccc(Cl)cc2)nc(NCc2ccccc2)n1 78.7%
O=C1CSC(=S)N1c1cccc(O)c1 98.8%
CN(C)c1ccc(NC(=O)COC(=O)c2cc(Cl)ccc2[N+](=O)[O-])cc1 68%
Nc1nc2ccc(Oc3ccccc3)cc2s1 96.2%
COc1ccc(Cc2ccc(OC)c(N)c2)cc1N 53.1%
S=C(NCCCc1ccccc1)Nc1ccc(Cl)cc1 95.5%
COC(=O)N/N=C/c1ccc(-c2cccc(Cl)c2)o1 80.9%
c1cnc2c(c1)ccc1cccnc12 84.1%
c1ccc(-c2ccc(-c3cn4c(n3)CCC4)cc2)cc1 93.3%
CCCOc1ccc(OCCSc2ncccn2)cc1 50.8%
COC(=O)Nc1sc2nc(C)cc(C)c2c1-n1cccc1 67.7%
O=C(CCl)NC(=O)NC12CC3CC(CC(C3)C1)C2 59.9%
O=C(N/N=C\c1cccc([N+](=O)[O-])c1O)C1COc2ccccc2O1 (centres undefined) 81.3%
CN1CCc2cccc3c2[C@@H]1Cc1ccc(O)c(O)c1-3 67%
COc1ccc(/C=C2\SC(N3CCc4ccccc4C3)=NC2=O)cc1 76.5%
Cc1ccc2sc(N(CCCN(C)C)C(=O)CCS(=O)(=O)c3ccccc3)nc2c1C 92.2%
Cc1ccc(C(=O)NCCc2cccc(Cl)c2)cc1[N+](=O)[O-] 73.5%
O=C(Nc1ccc(Nc2ccccc2)cc1)C(Cl)Cl 76.3%
O=C(N/N=C/c1ccc2c(c1)OCO2)c1cccs1 68.9%
Cc1ccc(CSCCNC(=O)CSCc2ccc([N+](=O)[O-])cc2)cc1 68.6%
CC1CCCCN1C(=S)NCCc1ccccc1 (centres undefined) 59.1%
COc1ccc(Nc2cc(C)c3ccc(O)cc3n2)cc1 98.1%
C#C[C@]1(O)CC[C@H]2[C@@H]3CCC4=C(CCC(=O)C4)[C@H]3CC[C@@]21C 61.3%
COc1ccc(/C=C2\COc3ccccc3C2=O)cc1OC 81.6%
CCc1cccc2c(C(=O)COC(=O)c3ccc([N+](=O)[O-])s3)c[nH]c12 95.7%
CC(C)(C)c1cc2cccnc2n1Cc1cccc(Cl)c1 52.5%
CCOC(=O)C(C(=O)OCC)C(C(=O)OCC)N1CCOCC1 (centres undefined) 53.2%
CCOc1cc(CNC2CCCC2)cc(Cl)c1OCc1ccc(F)cc1 60.9%
O=C1CSC(=S)N1c1ccc(O)cc1 98.2%
COc1cccc(F)c1C(C[N+](=O)[O-])c1c(N)n(C)c(=O)n(C)c1=O (centres undefined) 97.7%
CCCCCCOc1ccc(/C(C)=N/NC2=NCCN2)cc1 80.3%

inhibition, inactive:
CN(C)CCNC=C(C(=O)Nc1ccc(Cl)cc1Cl)C(=O)Nc1ccc(Cl)cc1Cl 36%
CC(C)CN=Cc1c(O)c([N+](=O)[O-])cc2oc3c(c12)CCCC3 28.2%
O=C1CCCc2ccccc2N1Cc1ccc(Cl)cc1Cl 31.8%
CCOc1nc(N2CCOCC2)nc(N2CCOCC2)n1 43.6%
CN1CCN(C(=S)Nc2ccc(Cl)c(Cl)c2)CC1 31.7%
CCOc1ccc(NC(=O)CSc2nnc(C)n2Cc2ccccc2)cc1 37.3%
CCOc1cc(-c2c(C)c(C)nc(N)c2C#N)ccc1O 49.5%
Cc1ccnc(NS(=O)(=O)c2ccc(NC(=O)CSc3nc(-c4ccccc4)cc(=O)[nH]3)cc2)n1 6.75%
CC(=O)c1ccc(NC(=O)Nc2ccc(Cl)cc2)cc1 44.4%
C(#Cc1ccc(C#CCN2CCCC2)cc1)CN1CCCC1 42.5%
CCNc1ccc(Br)cc(C(=O)/C=C/c2c(Cl)cccc2Cl)c1=O 42.6%
O=S(=O)(Nc1ccc(Oc2ncccn2)c(Cl)c1)c1ccc(F)cc1 32.6%
Clc1ccc(N2CCN(c3cnc4ccccc4n3)CC2)cc1 29.9%
Cc1ccc(N2C(=O)CC(Sc3ccccc3C(=O)O)C2=O)cc1 (centres undefined) 26.1%
C=CCNCCCCOc1ccc(Br)cc1C 46.5%
CCOC(=O)c1ccc(NC(=O)CSc2nnc(CNc3ccc(C)cc3)n2C)cc1 31.4%
Cc1ccc(N2C(=O)c3ccc(C(=O)O)cc3C2=O)cc1C 37.3%
Cn1cc(S(=O)(=O)N2CCN(c3cccc(C(F)(F)F)c3)CC2)c(=O)n(C)c1=O 33.4%
CC1CCC2C(=O)N(c3ccc(C(=O)Oc4cccc5cccnc45)cc3)C(=O)C2C1 (centres undefined) 44.9%
Cc1cccc(Cn2c(C(C)(C)C)cc3cccnc32)c1 47.4%
c1ccc(CC2CCN(c3nnnn3-c3ccccc3)CC2)cc1 39.6%
Cc1cccc(C)c1OCC(=O)Nn1c(=O)[nH]c2ccccc2c1=O 34.9%
COc1ccc(OC)c(NC(=O)c2sc3nc(Cc4ccccc4)cc(C(F)(F)F)c3c2N)c1 40.6%
CCN(CC)CCCOc1ccc(Cl)c(Cl)c1 39.4%
O=C(Nc1cccnc1)Nc1ccc2c(c1)OCO2 43.5%
CC(OC(=O)Cc1c(F)cccc1Cl)C(=O)NCCC1=CCCCC1 (centres undefined) 46.8%
Oc1ccc2ccccc2c1CN1CCN(c2ccccc2)CC1 45.1%
CCOc1nc(-c2ccccc2Cl)ccc1C#N 45.4%
O=C(NC(Cc1c[nH]c2ccccc12)C(=O)O)/C(=C\c1ccc2c(c1)OCO2)NC(=O)c1ccccc1 (centres undefined) 28.8%
COc1ccccc1NC(=O)C1=C(C)NC(=O)NC1c1cccs1 (centres undefined) 32.2%
CCOC(=O)c1c(O)c2cc(Cl)ccc2n(CC)c1=O 40.3%
Cc1ccc2nc(-c3ccc(NC(=O)CN(c4ccccc4C)S(C)(=O)=O)cc3)sc2c1 44.1%
O=C(Cn1nnc2ccccc21)OCC(=O)c1ccc(Cl)cc1 39.8%
COn1c2c(c3c4nonc4ccc31)CCCC2 31.4%
CC(C)NC(=O)CCCOc1ccc(Cl)cc1Cl 48.5%
CCCCCCCCCCOC(=O)Cn1c(COc2ccc(Cl)cc2)[n+](C)c2ccccc21 29.6%
c1ccc(-c2noc(-c3ccccc3-c3ccccc3)n2)cc1 23.6%
O=C(COC(=O)CCSc1ccccc1)NCc1ccccc1Cl 29.2%
CCOC(=O)c1cc(-c2ccc(OC)cc2)nc2c1c(C)nn2CCC#N 49.6%
COCc1cc(=O)[nH]c(/N=C(\N)Nc2cccc(C)c2)n1 25.1%
Cc1ccsc1/C=N/NC(=O)c1ccco1 48.5%
CCCOc1ccc(C(=O)C(CN2CCCC2)c2ccccc2)cc1 (centres undefined) 48.7%
CCOC(=O)N1CCN(c2c(NCCOC)c(=O)c2=O)CC1 32.5%
COc1ccccc1N1CCN(C(=O)CSc2ncnc3scc(-c4ccccc4)c23)CC1 44.1%
COC(=O)/C=C\C(=O)Nc1cccc([N+](=O)[O-])c1 42.8%
CCCc1cc(C(=O)O)c2ccccc2n1 39.6%
N#Cc1cccc(N=Cc2c(O)ccc3ccccc23)c1 30.4%
CCOc1ccc(NC(=O)/C=C/c2ccccc2)c([N+](=O)[O-])c1 29.2%
CCn1c(SCC(=O)Nc2oc(-c3ccccc3)c(-c3ccccc3)c2C#N)nnc1-c1cc(OC)cc(OC)c1 25.9%
c1ccc2[nH]c3cc4ncnc4cc3nc2c1 46.6%
Cc1cccc(N2C(=O)CC(Sc3ccccc3C(=O)O)C2=O)c1 (centres undefined) 49.3%
CCOC(=O)c1sc(NC(=O)Nc2cccc(Cl)c2)cc1C 19.4%
Cc1cc2ccccn2c1C(C[N+](=O)[O-])c1ccc(N(C)C)cc1 (centres undefined) 21.9%
CN(C)CCNC(=O)COc1ccc(Cl)cc1Cl 28.3%
CC(=O)Nc1cccc(OCCCNC(=O)C2CCC2)c1 39.1%
CN(C#N)c1nc(Cl)nc(Nc2cccc(Cl)c2)n1 28.1%
